Experimental data: PubChem BioAssay (EPA / NIEHS)
Where “and” joins values, the source holds several entries; their conditions need not be identical. Equal entries are not always repeated. Some structures have more than one record in an assay (separate samples or runs), and their calls can disagree. Calls of active or inactive are those of the source. How the source made its calls: active means hit-call score of the fitted dose curve at least 0.9, where 1 is the maximum; inactive means score below 0.9.

Experiments:
Conditions in all cases: primary human HUVEC with PBMC; actives raise or lower the signal
[1] = read-out: Macrophage colony-stimulating factor (MCSF), CSF1 (gene 1435); assay: BSK_LPS_MCSF: BioMAP Diversity Plus: LPS Assay for Macrophage colony-stimulating factor (MCSF) Biomarker Activity (AID 2283083)
Outline: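 ELISA readout of M-CSF after 24 h compound exposure in a human endothelial/PBMC co-culture. Activity, in either direction, is fitted relative to DMSO vehicle.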

[2] = read-out: Tissue Factor, F3 (gene 2152); assay: BSK_LPS_TissueFactor: BioMAP Diversity Plus: LPS Assay for Tissue Factor Biomarker Activity (AID 2283084)
Outline: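 ELISA signal for cell-surface Tissue Factor (CD142) was read 24 h after compound dosing of an LPS-stimulated human endothelial–PBMC primary co-culture. Gain or loss of signal was scored relative to DMSO.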

[3] = read-out: Tumor necrosis factor (Homo sapiens) (UniProt P01375); assay: BSK_LPS_TNFa: BioMAP Diversity Plus: LPS Assay for Tumour Necrosis Factor alpha (TNFa) Biomarker Activity (AID 2283085)
Outline: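 Read-out is ELISA of TNFa in primary human endothelial cell–PBMC co-cultures at 24 h after compound. Activity in either direction was fitted against DMSO.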

[4] = read-out: Vascular cell adhesion molecule 1 (VCAM1), VCAM1 (gene 7412); assay: BSK_LPS_VCAM1: BioMAP Diversity Plus: LPS Assay for Vascular cell adhesion molecule 1 (VCAM1) Biomarker Activity (AID 2283086)
Outline: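 HUVEC + PBMC co-culture, LPS system; compound 24 h; VCAM-1 by ELISA; bidirectional fit vs DMSO control; parallel SRB (0.1%, TCA-fixed, 560 nm) for cytotoxicity.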

CD38, CD38 (gene 952) = assay: BSK_SAg_CD38: BioMAP Diversity Plus: SAg Assay for CD38 Biomarker Activity (AID 2283087)
Outline: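 Human HUVEC plus PBMC co-culture stimulated with superantigen; CD38 measured by ELISA 24 h after chemical dosing. Fluorescence read-out, bidirectional fit against DMSO; cytotoxicity tracked in parallel by SRB and Alamar Blue.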

CD40, CD40 (gene 958) = assay: BSK_SAg_CD40: BioMAP Diversity Plus: SAg Assay for CD40 Biomarker Activity (AID 2283088)
Outline: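 Compounds were dosed onto a human primary endothelial–PBMC co-culture, and after 24 h CD40 was quantified by ELISA using a fluorescence signal. Activity in either direction was fitted relative to DMSO.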

CD69, CD69 (gene 969) = assay: BSK_SAg_CD69: BioMAP Diversity Plus: SAg Assay for CD69 Biomarker Activity (AID 2283089);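 on AC50: cell surface CD69 protein quantified by ELISA with fluorescence detection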
Outline: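 Values derive from bidirectional fitting relative to DMSO vehicle. Cells: umbilical vein endothelium plus peripheral blood mononuclear cells, treated 24 h before fluorescent ELISA for CD69.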

[5] = read-out: Monocyte Chemoattractant Protein-1 (MCP1), CCL2 (gene 6347); assay: BSK_SAg_MCP1: BioMAP Diversity Plus: SAg Assay for Monocyte Chemoattractant Protein-1 (MCP1) Biomarker Activity (AID 2283090)
Outline: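 MCP-1 levels in the endothelial–PBMC SAg co-culture were quantified by ELISA at 24 h post-dosing; both increases and decreases versus DMSO scored. Cytotoxicity monitored by SRB total protein in parallel cultures.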

[6] = read-out: E-selectin (Homo sapiens) (UniProt P16581); assay: BSK_SAg_Eselectin: BioMAP Diversity Plus: SAg Assay for Eselectin Biomarker Activity (AID 2283091)
Outline: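 Co-culture: HUVEC + PBMC. Dose compound; 24 h. ELISA for E-selectin. Bidirectional fit vs DMSO.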

[7] = BSK_LPS_PGE2: BioMAP Diversity Plus: LPS Assay for Prostaglandin E2 (PGE2) Biomarker Activity (AID 2283082);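 on AC50: secreted prostaglandin E2 measured by ELISA in LPS-stimulated co-culture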
Outline: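 LPS-activated HUVEC/PBMC co-culture; cmpd dosed, 24 h; PGE2 by ELISA; bidirectional fit vs DMSO; SRB (0.1%, TCA-fixed, 560 nm) in parallel plates for overt cytotox.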

Sequence of Tumor necrosis factor (Homo sapiens) (P01375 whole entry, looked up): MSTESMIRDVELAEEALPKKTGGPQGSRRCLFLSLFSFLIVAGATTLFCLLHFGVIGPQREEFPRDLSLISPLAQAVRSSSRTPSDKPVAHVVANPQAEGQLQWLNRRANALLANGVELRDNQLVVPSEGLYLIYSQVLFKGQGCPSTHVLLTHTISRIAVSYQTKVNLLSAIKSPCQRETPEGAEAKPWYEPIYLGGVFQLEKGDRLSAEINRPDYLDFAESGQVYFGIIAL
Sequence of E-selectin (Homo sapiens) (P16581 whole entry, looked up): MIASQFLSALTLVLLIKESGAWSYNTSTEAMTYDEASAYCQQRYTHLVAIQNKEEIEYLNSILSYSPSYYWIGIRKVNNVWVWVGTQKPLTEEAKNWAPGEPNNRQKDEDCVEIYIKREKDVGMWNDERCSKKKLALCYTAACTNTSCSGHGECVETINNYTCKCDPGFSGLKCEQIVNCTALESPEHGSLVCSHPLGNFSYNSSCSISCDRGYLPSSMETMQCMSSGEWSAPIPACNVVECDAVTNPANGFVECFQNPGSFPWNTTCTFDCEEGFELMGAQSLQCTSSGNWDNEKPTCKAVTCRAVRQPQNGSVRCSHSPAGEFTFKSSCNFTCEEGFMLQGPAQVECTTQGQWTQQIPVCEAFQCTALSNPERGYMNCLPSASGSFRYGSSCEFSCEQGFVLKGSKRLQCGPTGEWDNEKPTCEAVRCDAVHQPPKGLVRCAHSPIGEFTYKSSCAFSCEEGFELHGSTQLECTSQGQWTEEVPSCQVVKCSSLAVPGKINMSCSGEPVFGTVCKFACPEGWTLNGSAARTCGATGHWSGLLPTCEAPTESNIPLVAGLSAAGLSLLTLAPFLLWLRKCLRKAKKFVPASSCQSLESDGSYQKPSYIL

Q: What does the source list for `C[C@H]1C[C@@H]2[C@H]([C@@H](O)C[C@@]3(C)[C@H]2CC[C@]3(O)C(=O)CO)[C@@]2(C)C=CC(=O)C=C12`?
A: outcome [1]: inactive; AC50 [2]: 6.44 µM (active); outcome [2]: inactive; AC50 [3]: 4.93 µM (active) and 3.97 µM (active); outcome [4]: inactive; outcome (CD38, CD38 (gene 952)): inactive; outcome (CD40, CD40 (gene 958)): inactive; outcome (CD69, CD69 (gene 969)): inactive; outcome [5]: inactive; AC50 [6]: 3.1 µM (active) and 1.1 µM (active)

Q: Which outcome [1] does the source give for `CC(C)Oc1ccccc1O` here?
A: Its outcome is “inactive”.

Q: And the outcome [2]?
A: Its outcome is “inactive”.

Q: And the outcome [3]?
A: Its outcome is “inactive”.

Q: And the outcome [4]?
A: The outcome was “inactive”.

Q: What about the outcome (CD38, CD38 (gene 952)) of the same compound?
A: Its outcome is “inactive”.

Q: What about the outcome (CD40, CD40 (gene 958)) of the same compound?
A: The outcome was “inactive”.

Q: And the outcome (CD69, CD69 (gene 969))?
A: Its outcome is “inactive”.

Q: And the outcome [5]?
A: The outcome was “inactive”.

Q: What about the outcome [6] of the same compound?
A: Its outcome is “inactive”.

Q: For `CCCCC(CC)COC(=O)/C=C\C(=O)OCC(CC)CCCC` (stereo unspecified), which outcome [7] is on record?
A: The outcome was “inactive”.

Q: What about the outcome [1] of the same compound?
A: The outcome was “inactive”.

Q: What about the outcome [2] of the same compound?
A: Its outcome is “inactive”.

Q: What about the outcome [3] of the same compound?
A: The outcome was “inactive”.

Q: And the AC50 [4]?
A: Its AC50 is 11.9 µM (active).

Q: What about the outcome (CD38, CD38 (gene 952)) of the same compound?
A: Its outcome is “inactive”.

Q: What about the outcome (CD40, CD40 (gene 958)) of the same compound?
A: The outcome was “inactive”.

Q: What about the outcome (CD69, CD69 (gene 969)) of the same compound?
A: The outcome was “inactive”.

Q: And the outcome [5]?
A: The outcome was “inactive”.

Q: And the outcome [6]?
A: Its outcome is “inactive”.

Q: What does the source list for `Cc1cc(C2(c3cc(C)c(O)cc3C)OS(=O)(=O)c3ccccc32)c(C)cc1O`?
A: outcome [1]: inactive; outcome [2]: inactive; outcome [3]: inactive; outcome [4]: inactive; outcome (CD38, CD38 (gene 952)): inactive; outcome (CD40, CD40 (gene 958)): inactive; outcome (CD69, CD69 (gene 969)): inactive; outcome [5]: inactive; outcome [6]: inactive

Q: For `Cc1ccc2n[nH]nc2c1`, which outcome [1] is on record?
A: Its outcome is “inactive”.

Q: And the outcome [2]?
A: The outcome was “inactive”.

Q: And the outcome [3]?
A: The outcome was “inactive”.

Q: What about the outcome [4] of the same compound?
A: Its outcome is “inactive”.

Q: What about the outcome (CD38, CD38 (gene 952)) of the same compound?
A: Its outcome is “inactive”.

Q: And the outcome (CD40, CD40 (gene 958))?
A: Its outcome is “inactive”.

Q: What about the outcome (CD69, CD69 (gene 969)) of the same compound?
A: The outcome was “inactive”.

Q: What about the outcome [5] of the same compound?
A: Its outcome is “inactive”.

Q: What about the outcome [6] of the same compound?
A: The outcome was “inactive”.

Q: Which results are given for `O=C1CCCCCCCCCCCCCCO1`?
A: AC50 [7]: 3.97 µM (active); outcome [1]: inactive; outcome [2]: inactive; outcome [3]: inactive; AC50 [4]: 23.5 µM (active); outcome (CD38, CD38 (gene 952)): inactive; outcome (CD40, CD40 (gene 958)): inactive; AC50 (CD69, CD69 (gene 969)): 20 µM (active); outcome [5]: inactive; outcome [6]: inactive

Q: With `BrC1CCC(Br)C(Br)CCC(Br)C(Br)CCC1Br` (stereo unspecified) as the compound, how does the AC50 [7] read?
A: Its AC50 is 3.87 µM (active).

Q: And the AC50 [1]?
A: The AC50 was 4.67 µM (active).

Q: What about the outcome [2] of the same compound?
A: The outcome was “inactive”.

Q: And the outcome [3]?
A: The outcome was “inactive”.

Q: What about the AC50 [4] of the same compound?
A: The AC50 was 4.54 µM (active).

Q: And the AC50 (CD38, CD38 (gene 952))?
A: The AC50 was 4.57 µM (active).

Q: What about the AC50 (CD40, CD40 (gene 958)) of the same compound?
A: Its AC50 is 4.59 µM (active).

Q: What about the outcome (CD69, CD69 (gene 969)) of the same compound?
A: The outcome was “inactive”.

Q: What about the outcome [5] of the same compound?
A: Its outcome is “inactive”.

Q: What about the outcome [6] of the same compound?
A: Its outcome is “inactive”.

Q: For `O=[N+]([O-])c1cc(C(F)(F)F)ccc1Cl`, which outcome [1] is on record?
A: The outcome was “inactive”.

Q: And the outcome [2]?
A: Its outcome is “inactive”.

Q: What about the outcome [3] of the same compound?
A: The outcome was “inactive”.

Q: And the outcome [4]?
A: The outcome was “inactive”.

Q: And the outcome (CD38, CD38 (gene 952))?
A: Its outcome is “inactive”.

Q: What about the outcome (CD40, CD40 (gene 958)) of the same compound?
A: The outcome was “inactive”.

Q: And the outcome (CD69, CD69 (gene 969))?
A: Its outcome is “inactive”.

Q: And the outcome [5]?
A: Its outcome is “inactive”.

Q: What about the outcome [6] of the same compound?
A: Its outcome is “inactive”.

Q: Which results are given for `C=CCOC(=O)CCC1CCCCC1`?
A: outcome [7]: inactive; outcome [1]: inactive; AC50 [2]: 1.01 µM (active); outcome [2]: inactive; outcome [3]: inactive; outcome [4]: inactive; outcome (CD38, CD38 (gene 952)): inactive; outcome (CD40, CD40 (gene 958)): inactive; outcome (CD69, CD69 (gene 969)): inactive; outcome [5]: inactive; outcome [6]: inactive

Q: For `NCCNCCN`, which outcome [7] is on record?
A: The outcome was “inactive”.

Q: What about the outcome [1] of the same compound?
A: The outcome was “inactive”.

Q: What about the outcome [2] of the same compound?
A: Its outcome is “inactive”.

Q: And the outcome [3]?
A: Its outcome is “inactive”.

Q: And the outcome [4]?
A: The outcome was “inactive”.

Q: What about the outcome (CD38, CD38 (gene 952)) of the same compound?
A: The outcome was “inactive”.

Q: And the outcome (CD40, CD40 (gene 958))?
A: Its outcome is “inactive”.

Q: What about the outcome (CD69, CD69 (gene 969)) of the same compound?
A: The outcome was “inactive”.

Q: And the outcome [5]?
A: The outcome was “inactive”.

Q: And the outcome [6]?
A: The outcome was “inactive”.

Q: Which results are given for `O=C(O)C[C@H](O)C[C@H](O)/C=C/c1c(C2CC2)nc2ccccc2c1-c1ccc(F)cc1`?
A: outcome [1]: inactive; outcome [2]: inactive; AC50 [3]: 3.17 µM (active); outcome [4]: inactive; outcome (CD38, CD38 (gene 952)): inactive; AC50 (CD40, CD40 (gene 958)): 0.216 µM (active); AC50 (CD69, CD69 (gene 969)): 0.109 µM (active); outcome [5]: inactive; AC50 [6]: 1.97 nM (active)

Q: What does the source list for `C#C[C@]1(O)CC[C@H]2[C@@H]3CCC4=Cc5oncc5C[C@]4(C)[C@H]3CC[C@@]21C`?
A: AC50 [7]: 3.97 µM (active); outcome [1]: inactive; outcome [2]: inactive; outcome [3]: inactive; outcome [4]: inactive; outcome (CD38, CD38 (gene 952)): inactive; outcome (CD40, CD40 (gene 958)): inactive; outcome (CD69, CD69 (gene 969)): inactive; outcome [5]: inactive; outcome [6]: inactive
